Test results published in PubChem BioAssay AID588453 (National Center for Advancing Translational Sciences (NCATS), 2011).
The whole screen tested about 390,000 compounds, of which about 4,000 (1%) were called active. About 4% were inconclusive and are not listed. This excerpt belongs to a sample that is enriched for actives. Values without a mark were called inactive. Calls follow the shape of the dose curve; as a rule, active = well fitted inhibition curve with a large enough effect; inconclusive = small, poorly fitted or top-dose-only effect; inactive = no such curve, though single readings can be large or run the other way.
% is scaled to controls: 0 for no effect and ±100 for the full control effect; potency is read from the fitted curve at half-maximal effect.
Also: nearly all actives have a fitted effect of over 65% in size.

Each compound was assayed against Thioredoxin reductase 1, cytoplasmic (Rattus norvegicus) (UniProt O89049) (assay: qHTS Assay for Inhibitors of Mammalian Selenoprotein Thioredoxin Reductase 1 (TrxR1): qHTS). Conditions: recombinant rTrxR1, NADPH fluorescence consumption, selenite substrate; series mostly up to 114 µM; activity change, negative = inhibition: at the top concentration.
Chain of Thioredoxin reductase 1, cytoplasmic (Rattus norvegicus) (O89049 whole entry, looked up): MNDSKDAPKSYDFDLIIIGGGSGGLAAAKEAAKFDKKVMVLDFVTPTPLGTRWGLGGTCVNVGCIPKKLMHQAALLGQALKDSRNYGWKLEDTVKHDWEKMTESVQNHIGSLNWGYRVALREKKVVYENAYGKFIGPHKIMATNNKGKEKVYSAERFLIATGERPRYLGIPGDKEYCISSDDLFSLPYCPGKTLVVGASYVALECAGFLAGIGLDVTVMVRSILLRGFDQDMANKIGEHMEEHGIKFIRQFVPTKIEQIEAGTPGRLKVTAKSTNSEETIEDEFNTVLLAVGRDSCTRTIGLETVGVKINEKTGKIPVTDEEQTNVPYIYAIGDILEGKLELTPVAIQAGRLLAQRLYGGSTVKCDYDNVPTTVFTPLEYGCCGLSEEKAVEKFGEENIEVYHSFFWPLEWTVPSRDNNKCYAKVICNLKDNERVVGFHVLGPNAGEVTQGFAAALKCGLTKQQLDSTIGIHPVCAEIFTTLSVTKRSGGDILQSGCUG
Source text: The selenoprotein thioredoxin reductase (TrxR; EC 1.8.1.9) is a FAD containing homodimeric pyridine nucleotide-disulfide oxidoreductase with many cellular roles. Together with NADPH and its prime substrate thioredoxin (Trx), the enzyme forms the core of the Trx system. The mammalian Trx system exerts a wide spectrum of functions including redox regulation, antioxidant defense, regulation of transcription factors as well as support of cell growth and replication. Many of these functions involve the reduction of Trx, which may subsequently reduce a number of different substrates including ribonucleotide reductase, peroxiredoxins or NFkB. Mammalian TrxR itself also has a broad substrate specificity, reducing both protein and non-protein substrates, including low molecular weight compounds such as dehydroascorbate, lipoic acid, ubiquinone, and juglone. In addition, several drugs in clinical use for anticancer treatment are indeed known to target TrxR1.
This BioAssay is a validation of an NADPH fluorescence-based, dual-purpose qHTS rTrxR1 assay designed to find potential inhibitors and substrates of rTrxR1. For this particular BioAssay, actives are potential inhibitors. See related BioAssay for substrate data deposition.
NIH Molecular Libraries Probe Production Network [MLPCN]
NIH Chemical Genomics Center [NCGC]
Assay Provider: Elias Arner, Karolinska Institute
Assay protocol: 2 uL of reagents (buffer in column 4 as negative control and 90 nM rTrxR1 in columns 1-3 and 5-48) were dispensed into Greiner black solid-bottom 1,536-well assay plates, followed by 1 uL of NADPH (400 uM final concentration) to each well. The plates were centrifuged at 1000 rpm for 15 seconds and subsequently incubated for 5 min at room temperature (~22 deg C) to allow for rTrxR1 reduction. Compounds (23 nL) were then transferred via Kalypsys pin tool equipped with 1536-pin array (10 nL slotted pins, V&P Scientific, San Diego, CA). In addition, a duplicate 2-fold serial dilution of the control compounds auranofin, a known gold-based TrxR1 inhibitor, and juglone (5-hydroxy-1,4-naphthoquinone), a natural TrxR1 substrate, were pin-transferred to columns 2 and 3, respectively. After incubation for 15 min at room temperature (~22 deg C), 1 uL of selenite (400 uM final concentration) were dispensed to each well. The plate was immediately transferred to a ViewLux high-throughput CCD imager (PerkinElmer), wherein kinetic measurements of NADPH fluorescence (Ex 340 nm, Em 450 nm) were acquired (8 minute kinetic read, see Table 1). Read 1 was utilized to assess the capacity of a compound to serve as an rTrxR1 substrate, i.e. a decrease in NADPH fluorescence compared to the no-compound background is an indication of a substrate behavior for that particular compound. For inhibitory activity of a compound, delta values, computed as the difference in fluorescence intensity between the first and last reads of an 8-minute time kinetic window, were used. All reagents were diluted in an assay buffer consisting of 50 mM Tris-HCl, pH 7.5, 2 mM EDTA, and 0.01% Tween-20.
Throughout the screen, reagent bottle and all liquid lines were made light-tight to minimize reagent degradation. All screening operations were performed on a fully integrated robotic system (Kalypsys, San Diego, CA) containing one RX-130 and two RX-90 anthropomorphic robotic arms (Staubli, Duncan, SC). Library plates were screened starting from the lowest and proceeding to the highest concentration, and a 'double-pinning' step of the highest concentration was required to access higher concentrations of compounds. Vehicle-only plates, with DMSO being pin-transferred to the columns 5-48, were inserted uniformly at the beginning and the end of each library in order to monitor and record any shifts in the background, which can be affected by reagent dispensers or loss in enzyme activity over time. […]
For `Cc1ccccc1-c1nc(CS(=O)(=O)CC(=O)N2CCc3ccccc3C2)c(C)o1`, the Potency was 7.94 µM (active).
In the case of `COc1ccc(-c2cc(C(F)(F)F)nc(S(C)(=O)=O)n2)cc1OC`, the Potency was 17.8 µM (active).
With `CCOC(=O)CSc1nnc(CNC(=O)c2ccco2)n1-c1ccc(F)cc1` the “activity change, negative = inhibition” value was -12.3%.
For `O=C(Cn1ncn2nc(-c3cccs3)cc2c1=O)NCc1cccc(Br)c1`, the “activity change, negative = inhibition” value was 17.3%.
For `Cc1cc(NC(=O)CCC(=O)N(CC(=O)NC2CCCC2)c2ccc(F)cc2)no1`, the “activity change, negative = inhibition” value was 27.1% [at 57.1 µM].
In the case of `Cc1ccc(-c2cc(C(=O)NN)n[nH]2)o1`, the “activity change, negative = inhibition” value was 5.28% [at 57.1 µM].
In the case of `COc1ccc(-n2c(SCC(=O)Nc3ccc(Cl)c(C)c3)nc3n[nH]c(C)c3c2=N)cc1`, the “activity change, negative = inhibition” value was 9.9% [at 57.1 µM].
For `CCOC(=O)CSc1nnc(-c2ccco2)n1C`, the Potency was 22.4 µM (active).
In the case of `O=C(NCC1CC1)C1(C(F)(F)F)C/C(=C\CCO)CCCO1` (stereo not drawn), the “activity change, negative = inhibition” value was 18.4% [at 57.1 µM].
In the case of `O=S(=O)(NCCCN1CCOCC1)c1ccc(F)c(Cl)c1`, the “activity change, negative = inhibition” value was 12%.
`CCOc1ccccc1CNC(=O)c1ccc(-n2c(C)cc3c2CCC(C)C3)cc1` (stereo not drawn) was tested, and the “activity change, negative = inhibition” value was -7.5%.
In the case of `O=C(CSc1nnc(-c2cccnc2)n1Cc1ccco1)c1ccc(Cl)c(Cl)c1`, the Potency was 44.7 µM (active).
In the case of `Cn1c(=O)c2cn(-c3cccc4ccccc34)cc2n(C)c1=O`, the “activity change, negative = inhibition” value was -9.19%.
With `O=C(CCn1nnc2ccccc21)OCC(=O)c1ccc([N+](=O)[O-])cc1` the “activity change, negative = inhibition” value was 25.8%.
`O=C(NC(=S)Nc1cccc(-c2ccc(CO)o2)c1)c1cccs1` was tested, and the Potency was 39.8 µM (active).
For `CCN(CC)S(=O)(=O)c1nnc(NC(=O)COc2ccccc2Cl)s1`, the “activity change, negative = inhibition” value was 3.5%.
`N#Cc1cccc(CN2CCC(=O)N(CCO)CC2)c1` was tested, and the “activity change, negative = inhibition” value was 11.3%.
For `Cc1ccc(CNC(=O)CCNS(=O)(=O)c2ccc3c(c2)oc(=O)n3C)cc1`, the “activity change, negative = inhibition” value was 5.75%.
`O=C(CSc1nnc(-c2cccnc2)n1CCc1ccccc1)NCc1ccccc1` was tested, and the “activity change, negative = inhibition” value was 7.54%.
For `CC/C=C/C(=O)N1CC2(CC(c3cccc(NC(=O)CC)c3)=NO2)C[C@H]1C(N)=O` (stereo partly drawn), the “activity change, negative = inhibition” value was -13.2% [at 57.1 µM].
`COC(=O)C1=C(C)N(c2ccc(Br)cc2)C(=O)/C1=C\c1ccco1` was tested, and the Potency was 50.1 µM (active).
`CN(C)/C=C1\C=C(c2ccccc2)OC1=O` was tested, and the Potency was 28.2 µM (active).
`CCN(CC)/[N+]([O-])=N/Oc1cc(O/[N+]([O-])=N/N2CCCC2CO)c([N+](=O)[O-])cc1[N+](=O)[O-]` (stereo not drawn) was tested, and the Potency was “inactive”.
In the case of `CCN1CCN(c2ccc(/C=C/c3ccnc4ccccc34)cc2)CC1`, the “activity change, negative = inhibition” value was 14.8%.
For `CC(C)(C)OC(=O)N(Cc1ccco1)S(=O)(=O)c1ccccc1Br`, the “activity change, negative = inhibition” value was -3.07%.
With `Cc1c(Cl)cccc1NC(=O)Cn1cc(C(=O)c2cccs2)c2ccccc21` the “activity change, negative = inhibition” value was 3.36%.
`Cc1ccc(S(=O)(=O)CCC(=O)OCc2ccccc2)cc1` was tested, and the “activity change, negative = inhibition” value was 22.7%.
With `CCC1(C)CC(=O)c2c(ccc3oc(C(=O)Nc4ccc(C(C)=O)cc4)c(C)c23)O1` (stereo not drawn) the “activity change, negative = inhibition” value was 6.3%.
With `Oc1c(C=Nc2cccc3nsnc23)ccc2ccccc12` the Potency was 39.8 µM (active).
With `Cc1cccc(N2CCN(C3=C(c4ccccc4)C(=O)c4ccccc43)CC2)c1C` the “activity change, negative = inhibition” value was 3%.
`COc1ccc(Cl)cc1NC(=O)CCn1c(=O)c2cccn2c2ccccc21` was tested, and the “activity change, negative = inhibition” value was 13.6%.
`CC(=O)NC(CC(=O)Nc1nc(-c2ccccc2)c(C(C)=O)s1)c1ccccc1` (stereo not drawn) was tested, and the “activity change, negative = inhibition” value was 24.1%.
With `CC(/C=C/c1ccco1)=N/NC(=O)C1COc2ccccc2O1` (stereo not drawn) the Potency was 56.2 µM (active).
With `O=C(Nc1ccccc1Cl)N1CCC(CN2CCCCC2)CC1` the “activity change, negative = inhibition” value was 24.2% [at 57.1 µM].
`NC(=O)C1CCN(C(=O)c2ccc(F)c(S(=O)(=O)N3CCOCC3)c2)CC1` was tested, and the Potency was “inactive”.
In the case of `CC(C)C[C@H](NC(=O)[C@H](O)[C@H](N)Cc1ccccc1)C(=O)O`, the “activity change, negative = inhibition” value was 18.1% [at 57.1 µM].
`Cc1ccccc1-c1nc(CS(=O)(=O)CC(=O)Nc2cc(Cl)cc(Cl)c2)c(C)o1` was tested, and the “activity change, negative = inhibition” value was 6.11%.
`CCN1CCC2(CC1)N=C(c1ccc(F)cc1)C(=S)N2C(=O)c1ccc(C)cc1` was tested, and the Potency was 15.8 µM (active).
`CCn1c(SCC(=O)NCc2ccco2)nnc1-c1ccc(N)cc1` was tested, and the “activity change, negative = inhibition” value was 9.16% [at 57.1 µM].
With `O=C(Nc1nnc(C2CC(=O)N(c3ccc(Cl)cc3)C2)s1)c1ccco1` (stereo not drawn) the “activity change, negative = inhibition” value was 35.7%.
For `COc1cc(COCC(O)CN2CCN(Cc3ccc4c(c3)OCO4)CC2)cc(OC)c1OC` (stereo not drawn), the “activity change, negative = inhibition” value was 9.46% [at 57.1 µM].
In the case of `COc1ccccc1NC(=O)COC(=O)COc1ccccc1F`, the “activity change, negative = inhibition” value was -14.5%.
With `COc1ccc(OC)c(CNC(=O)c2c3c(nc4ccccc24)C(=O)N(C2CCCCC2)C3)c1` the “activity change, negative = inhibition” value was 5.43% [at 57.1 µM].
In the case of `Cc1ccc(CN2CCC(n3nccc3NC(=O)CCCc3ccccc3)CC2)o1`, the Potency was 70.8 µM (active).
`O=C(N1CCOCC1)N1CCOCC1` was tested, and the “activity change, negative = inhibition” value was 32.6%.
For `COc1ccc(CCNC(=O)CCCn2c(=O)c3ccccc3n(Cc3ccc(F)cc3Cl)c2=O)cc1OC`, the “activity change, negative = inhibition” value was 13.4%.
With `Cc1ccc(NC(=O)c2nc(S(=O)(=O)Cc3cccc(C)c3)ncc2Cl)cc1` the Potency was 1.78 µM (active).
With `Cc1ccccc1C(=O)Nc1sc2c(c1C(=O)N1CCC(C)CC1)CCCC2` the “activity change, negative = inhibition” value was 7.89%.
